Measured values published in PubChem BioAssay AID1159580 (chemical genetic matrix, 2015).
Out of some 5,500 compounds screened, about 2,000 (36%) were called active. Roughly 18% stayed inconclusive and do not appear here. No stated cut-off is given here; in the data, active means normalized growth mostly below about 0.91 (no sharp cut-off); inconclusive means no clear call, values can overlap the other calls; inactive means mostly above about 0.92. Some of the results follow.

Assay: chemical genetic growth profiling, strain panel (AID 1159580);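 further: tested at 20 µM; growth read once vehicle control cultures reached saturation at 30 °C; 1 = growth at the plate median or of vehicle wells; lower values mean less growth of the strain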
Details: S. cerevisiae deletion strains, growth OD

Measured: normalized growth

N=c1ccn2c(n1)OC1C(O)C(CO)OC12 (stereo unspecified)
inactive: locus YAL021C, strain ccr4, hits give low values 1.01 | locus YAL026C, strain drs2, hits give low values 1.02 | locus YAL030W, strain snc1, hits give low values 0.991 | locus YBL061C, strain skt5, hits give low values 1.01 | locus YBR009C, strain hhf1, hits give low values 1.01 | locus YBR023C, strain chs3, hits give low values 0.995 | locus YBR171W, strain sec66, hits give low values 1.01 | locus YBR231C, strain swc5, hits give low values 1.01 | locus YBR279W, strain paf1, hits give low values 1.01 | locus YCL011C, strain gbp2, hits give low values 1.01 | locus YCL016C, strain dcc1, hits give low values 1 | locus YCL061C, strain MRC1, hits give low values 0.986 | locus YCL069W, strain vba3, hits give low values 1.01 | locus YCR088W, strain abp1, hits give low values 1.01 | locus YDL005C, strain med2, hits give low values 0.986 | locus YDL040C, strain nat1, hits give low values 0.986 | locus YDR001C, strain nth1, hits give low values 1.01 | locus YDR069C, strain doa4, hits give low values 1.01 | locus YDR137W, strain rgp1, hits give low values 1.02 | locus YDR159W, strain sac3, hits give low values 1 | locus YDR195W, strain ref2 0.976 | locus YDR297W, strain sur2, hits give low values 0.986 | locus YDR334W, strain swr1, hits give low values 1 | locus YDR335W, strain msn5, hits give low values 1 | locus YDR392W, strain spt3, hits give low values 1.01 | locus YEL003W, strain gim4, hits give low values 1 | locus YEL037C, strain rad23, hits give low values 0.995 | locus YEL061C, strain CIN8 (second series), hits give low values 1.01 | locus YER015W, strain faa2, hits give low values 1.01 | locus YER016W, strain bim1, hits give low values 1 | locus YER111C, strain swi4, hits give low values 0.981 | locus YER155C, strain BEM2 (second series), hits give low values 1.01 | locus YFR010W, strain ubp6, hits give low values 0.998 | locus YGL167C, strain pmr1, hits give low values 1 | locus YGL173C, strain kem1, hits give low values 0.996 | locus YGL227W, strain vid30, hits give low values 1.02 | locus YGL240W, strain doc1, hits give low values 0.978 | locus YGL253W, strain hxk2, hits give low values 1 | locus YHR013C, strain ard1, hits give low values 1.01 | locus YHR027C, strain rpn1, hits give low values 1.01 | locus YHR142W, strain chs7, hits give low values 1.01 | locus YJL092W, strain hpr5, hits give low values 1.01 | locus YJL095W, strain BCK1 (second series), hits give low values 1 | locus YJL115W, strain asf1, hits give low values 1.01 | locus YJL129C, strain trk1, hits give low values 1.02 | locus YJL154C, strain vps35, hits give low values 1 | locus YJL164C, strain tpk1, hits give low values 1 | locus YJL166W, strain qcr8, hits give low values 0.982 | locus YKL160W, strain elf1, hits give low values 1 | locus YKR026C, strain gcn3, hits give low values 1.02 | locus YKR091W, strain srl3, hits give low values 1 | locus YLL001W, strain dnm1, hits give low values 0.998 | locus YLL026W, hits give low values 1 | locus YLL041C, strain sdh2, hits give low values 1 | locus YLR027C, strain aat2, hits give low values 1.01 | locus YLR221C, strain rsa3, hits give low values 0.993 | locus YLR258W, strain gsy2, hits give low values 1.01 | locus YLR262C, strain YPT6 (second series), hits give low values 1.02 | locus YLR320W, strain mms22, hits give low values 1.01 | locus YLR342W, strain FKS1, hits give low values 1.01 | locus YLR357W, strain rsc2, hits give low values 0.946 | locus YLR370C, strain arc18, hits give low values 1.01 | locus YLR384C, strain iki3, hits give low values 1 | locus YML120C, strain ndi1, hits give low values 0.993 | locus YMR058W, strain fet3, hits give low values 0.998 | locus YMR125W, strain sto1, hits give low values 0.995 | locus YMR129W, hits give low values 0.987 | locus YMR205C, strain PFK2, hits give low values 1.01 | locus YMR231W, strain pep5, hits give low values 1.01 | locus YNL071W, strain lat1, hits give low values 1.02 | locus YNL209W, strain ssb2, hits give low values 1 | locus YNL248C, strain rpa49, hits give low values 1.01 | locus YNL322C, strain KRE1 (second series), hits give low values 1.01 | locus YNR049C, strain mso1, hits give low values 1 | locus YOR001W, strain rrp6, hits give low values 1.01 | locus YOR070C, strain gyp1, hits give low values 1.01 | locus YOR080W, strain dia2, hits give low values 0.996 | locus YOR083W, strain WHI5, hits give low values 1.01 | locus YOR106W, strain vam3, hits give low values 1.02 | locus YOR265W, strain rbl2, hits give low values 0.993 | locus YOR270C, strain vph1, hits give low values 1.04 | locus YOR290C, strain snf2, hits give low values 1.01 | locus YPL051W, strain arl3, hits give low values 1 | locus YPL078C, strain atp4, hits give low values 0.996 | locus YPL106C, strain sse1, hits give low values 0.981 | locus YPL240C, strain hsp82, hits give low values 1.02
